Drawing on PubChem BioAssay AID1347172 (National Center for Advancing Translational Sciences (NCATS), 2019), this text covers Potency and activity change, negative = inhibition for 30 compounds.

Inconclusive results are not listed. A call without a number means that no potency is given here. Active and inactive are the calls of the source. Calls follow the shape of the dose curve; as a rule, active = well fitted inhibition curve with a large enough effect; inconclusive = small, poorly fitted or top-dose-only effect; inactive = flat fitted curve, though single readings scatter.

The nature of this test: Secondary qRT-PCR qHTS assay for selected Zika virus inhibitors. The conditions noted are these: Vero cells ZIKV infection, NS5 RNA qRT-PCR, 24 h; series mostly up to 32.6 µM. Summed up: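 Viral load was measured as NS5 RNA by TaqMan qRT-PCR and expressed relative to vehicle. This followed ZIKV infection (MOI 1, 3 h adsorption, then wash) of compound-treated Vero cells and 21 h further culture at 37C.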
Background: In qPCR the cycle at which signal appears reflects the starting amount.
`CN(CC(=O)N(Cc1ccc(C2CCCCC2)cc1)c1ccc(C(=O)O)cc1)S(=O)(=O)c1c(F)c(F)c(F)c(F)c1F`: the Potency was 12.6 µM (active).
The same measure, in the same setting: the value for `O=C1NC(=O)/C(=C/c2cccc(C(F)(F)F)c2)S1` was “inactive”; that for `N#Cc1ccc(N2N=C3c4ccc(C(=O)O)cc4CC[C@@H]3[C@@H]2C2CCCC2)cc1Cl` was “inactive”.
As for `CC(=O)O[C@@H]1C[C@]2(C)[C@@]3(CCC4[C@@]5(C)CC[C@H](O[C@@H]6O[C@H](C(=O)O)[C@@H](O)[C@H](O[C@@H]7O[C@H](CO)[C@H](O)[C@H](O)[C@H]7O[C@@H]7O[C@@H](C)[C@H](O)[C@@H](O)[C@H]7O[C@@H]7OC[C@](O)(CO)[C@H]7O)[C@H]6O[C@@H]6O[C@H](CO)[C@H](O)[C@H](O)[C@H]6O)C(C)(C)C5CC[C@]42C)O[C@@H](O)[C@]12C3CC(C)(C)[C@@H](OC(=O)/C=C/c1ccc(O)c(O)c1)[C@@H]2OC(=O)/C=C/c1ccccc1` (stereo not given in full), the activity change, negative = inhibition is -6.06% [at 6.77 µM] (inactive).
For `O=C(O)Cn1nnc(-c2cc(N3CCC(Oc4cc(F)ccc4Br)CC3)no2)n1`, the Potency result was “inactive”.
The same measure, in the same setting: the value for `Oc1cc2ccccc2c2ccccc12` was 22.4 µM (active).
On the same count and under the same terms, under `CCOc1nc2cccc(C(=O)OC(C)OC(=O)OC3CCCCC3)c2n1Cc1ccc(-c2ccccc2-c2nn[nH]n2)cc1` (stereo not given) stands 12.6 µM (active).
As to `O=C(O)c1ccc(CCCc2ccc(OCCc3ccc(F)cc3)cc2)o1`, the Potency result was “inactive”.
Same read-out and setting: the value for `O=C1NC(=O)/C(=C/c2ccc3c(c2)OC(F)(F)O3)S1` was “inactive”.
Take `COc1cc(C)c(C(=O)OC2C(C)OC(OC3CCC(C)C4C3C=C(C)C3/C(C)=C\CC/C(C)=C/C5(C)C=C(C(=O)O)C(C)CC56OC(=O)/C(=C(\O)C34C)C6=O)C(O)C2O)c(OC)c1` (stereo not given): the activity change, negative = inhibition was -1.08% [at 8.13 µM] (inactive).
For `Nc1ccn([C@@H]2O[C@H](CO)[C@@H](O)C2(F)F)c(=O)n1`, the Potency entry was “inactive”.
The same measure, in the same setting: the value for `O=C(O)Cc1cc(I)c(Oc2ccc(O)c(I)c2)c(I)c1` was “inactive”; that for `COc1cc(/C=C/c2ccccc2)c(C(=O)O)c(O)c1CC=C(C)C` was “inactive”.
Still for that read-out and setting: under `COc1ccc(NS(=O)(=O)c2ccc(NS(=O)(=O)c3ccc4c(c3)OCCO4)cc2)cc1` stands “inactive”.
Take `CC(C)(C)Sc1c(CC(C)(C)C(=O)O)n(Cc2ccc(Cl)cc2)c2ccc(OCc3ccc4ccccc4n3)cc12`: the Potency was 25.1 µM (active).
Same read-out and setting: the value for `COc1cc(C(=O)O)ccc1NC(=O)[C@@H]1N[C@@H](CC(C)(C)C)[C@](C#N)(c2ccc(Cl)cc2F)[C@H]1c1cccc(Cl)c1F` was 12.6 µM (active); that for `CC(=O)N1c2ccc(-c3ccc(C(=O)O)cc3)cc2C(Nc2ccc(Cl)cc2)CC1C` (stereo not given) was “inactive”.
On to `Cc1ccc2nc(NS(=O)(=O)c3ccc(Cl)cc3)c(Nc3ccc(C(=O)O)cc3)nc2c1`, for which the Potency entry is “inactive”.
As to `COc1ccccc1-c1cccc(-c2c(O)c3cc(C#N)c(Cl)cc3[nH]c2=O)c1`, the Potency result was “inactive”.
The same measure, in the same setting: under `CC(C)(Sc1ccc(CCN(CCCCC2CCCCC2)C(=O)NC2CCCCC2)cc1)C(=O)O` stands “inactive”; under `CN(C)[C@@H]1C(=O)C(C(N)=O)=C(O)[C@@]2(O)C(=O)C3=C(O)c4c(O)cccc4C[C@H]3C[C@@H]12`, “inactive”; under `CO[C@H]1C[C@@H](O[C@@H]2/C(C)=C/C[C@@H]3C[C@@H](C[C@]4(CC[C@H](C)[C@@H](C5CCCCC5)O4)O3)OC(=O)[C@@H]3C=C(C)/C(=N/O)[C@H]4OC/C(=C\C=C\[C@@H]2C)[C@]43O)O[C@@H](C)[C@H]1O`, 3.98 µM (active).
As to `CC(=O)Nc1ccc([C@H](C)C(=O)Nc2ncc(C(C)C)s2)cc1`, the Potency result is “inactive”.
Consider `O=S(=O)(O)c1ccc2cc(N=Nc3cc(S(=O)(=O)O)c4cccnc4c3O)ccc2c1`, for which the Potency entry was “inactive”.
On the same count and under the same terms, under `O=S(=O)(Nc1cc(Cl)c(Oc2cnc3ccccc3c2)c(Cl)c1)c1ccc(Cl)cc1Cl` stands 22.4 µM (active); under `O=C(O)c1ccc(O)c2ncc(N3CCCN(CCc4cccc5ccccc45)CC3)cc12`, “inactive”.
The same measure, in the same setting: the value for `CC(C)c1ccc2c(c1)c(SC(C)(C)C)c(CC(C)(C)C(=O)O)n2Cc1ccc(Cl)cc1` was 10 µM (active); that for `O=C(O)c1ccc(S(=O)(=O)N(Cc2ccc(OC(F)(F)F)cc2)c2ncc(C(F)(F)F)cc2Cl)cc1` was “inactive”; that for `N#CC1(c2cccc(C(=O)Nc3cc(Oc4ccc5nc(NC(=O)C6CC6)sc5n4)ccc3F)c2Cl)CC1` was “inactive”.
Still for that read-out and setting: the value for `Nc1ncnc2c([C@@H]3N[C@H](CO)[C@@H](O)[C@H]3O)c[nH]c12` was “inactive”.
